Assay outcomes: PubChem, National Center for Advancing Translational Sciences (NCATS)
The list is not random: actives were taken first. Their share in the collection is about 19%.
Shiga inhibitor – blocks Shiga toxin action in Vero cells; Vero cells, Shiga toxin protein synthesis inhibition reporter; inhibition, % at 38.7 µM; actives 9.2% (n = 290,000); in the data active means inhibition mostly above about 28%, no sharp cut-off; inactive means mostly below about 43%; further: 0% is about no effect
Pf growth 96h – P. falciparum growth inhibition at 96 hour, primary screen for plastid delayed-death inhibitors; P. falciparum luciferase reporter growth, 96 h; Potency, µM (titrated, usually from 28.7 µM), for the others: at the top dose activity change, negative = inhibition, most hits filed as inhibitors; actives 6.9% (n = 320,000); AID 504834; further: potency means the concentration at half of the fitted maximal effect; on the % scale 0 is the no-effect control and ±100 the full control effect
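Infected RBCs, 2% Hct / 0.05% parasitemia final; luciferase-reporter P. falciparum; cpd 96 h, 37 C, 5% CO2; luciferase detection reagent; luminescence.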
Pf growth 48h – inhibits P. falciparum growth in the first generation, 48 h. P. falciparum luciferase growth in erythrocytes, 48 h. Potency, µM (titrated, usually from 28.7 µM), for the others: at the highest dose activity change, negative = inhibition, hits mostly inhibitors. AID 504832. actives 5.9% (n = 310,000); further: potency means the concentration at half of the fitted maximal effect; on the % scale 0 is the no-effect control and ±100 the full control effect
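First compound was added to culture medium, then infected red cells at 0.1% parasitemia and 2% hematocrit (final). After incubation at 37 C under 5% CO2, luciferase detection reagent was dispensed and light output recorded.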
CHX counter – affects cycloheximide protein synthesis inhibition readout, counter-screen | cell reporter, cycloheximide protein synthesis inhibition counterscreen | max response, % | actives 12% (n = 300,000); in the data active means max response mostly above about 13%, no sharp cut-off; inactive means mostly below about 14%; further: read at 38.3 µM for the half of the compounds with a filed dose; 0% is about no effect
MARV entry inh – blocks Marburg virus binding to or entry into cells. actives 1.8% (n = 300,000). Marburg virus pseudotyped entry inhibition, cell reporter. Potency, µM (doses to about 37.8 µM), inactives show top-dose activity change, negative = inhibition, hits mostly inhibitors; calls by dose curve; tested in HEK293 cells; further: potency means the concentration at half of the fitted maximal effect; on the % scale 0 is the no-effect control and ±100 the full control effect
Lassa entry inh – inhibitors of Lassa virus binding or cell entry; Lassa virus pseudotype entry inhibition, cell reporter; Potency, µM (top dose mostly 37.9 µM), for inactives: top-dose activity change, negative = inhibition, usual class: inhibitors; actives 1.2% (n = 300,000); calls by dose curve; tested in HEK293 cells; further: potency means the concentration at half of the fitted maximal effect; on the % scale 0 is the no-effect control and ±100 the full control effect; nearly all actives have a fitted effect of over 50% in size
* hit, by the source's call; [ ] = dose if it differs, or a comment. Unless noted, the call rests on the fitted dose curve; in most records, active means well fitted inhibition curve with a large enough effect; inconclusive means small, poorly fitted or top-dose-only effect, or another doubt; inactive means no such curve, though single readings can be large or run the other way.

What do the screens show for `CC(NC(=O)NC(N)=O)(C(F)(F)F)C(F)(F)F`?
Shiga inhibitor: -4; Pf growth 96h: 7.4µM*; Pf growth 48h: 23%; CHX counter: -3; MARV entry inh: -16%; Lassa entry inh: 10%

How did COc1ccc(C(=O)NCS(=O)(=O)c2ccc(C)cc2)cc1 do in these assays?
Shiga inhibitor: 42; Pf growth 96h: 57%; Pf growth 48h: -4%; CHX counter: -3; MARV entry inh: 19%; Lassa entry inh: -1%

How did Cc1ccccc1Nc1c(-c2ccccn2)nc2ccccn12 do in these assays?
Shiga inhibitor: -7; Pf growth 96h: -17%; Pf growth 48h: 2.6µM*; CHX counter: -4

What do the screens show for `OC1(c2ccc(Br)cc2)CCN(Cc2cccc(Br)c2)CC1`?
Shiga inhibitor: 1; Pf growth 96h: 4.7µM*; Pf growth 48h: inconclusive; CHX counter: 9

Results for COCCn1nnnc1CN1CCC(Cc2ccccc2)CC1 ?
Shiga inhibitor: -4; Pf growth 96h: 2.6µM*; Pf growth 48h: -15%; CHX counter: 1; MARV entry inh: 3%; Lassa entry inh: -8%

How did CCOC(=O)C1=NN(C(=O)c2cccc(Br)c2)C(O)(C(C)(C)C)C1 (configuration not stated) do in these assays?
Shiga inhibitor: 74*; Pf growth 96h: 6%; Pf growth 48h: inconclusive; CHX counter: 20*

Results for Cc1cccc(OC(C)C(=O)N/N=C\c2ccncc2)c1 (configuration not stated) ?
Shiga inhibitor: 24; Pf growth 96h: inconclusive; Pf growth 48h: 3%; CHX counter: 3; MARV entry inh: 5%[46.1 µM]; Lassa entry inh: 18%[46.1 µM]

What do the screens show for `CC(Sc1nnnn1C1CCCC1)C(=O)Nc1cccc(S(=O)(=O)N2CCOCC2)c1` (configuration not stated)?
Pf growth 96h: inconclusive; Pf growth 48h: -32%; MARV entry inh: 5%; Lassa entry inh: -2%

Results for O=C(O)/C=C/c1ccc(S(=O)(=O)NCc2ccco2)cc1 ?
Shiga inhibitor: 12; Pf growth 96h: inconclusive; Pf growth 48h: 22%; CHX counter: 5; MARV entry inh: -5%[46.1 µM]; Lassa entry inh: 1%[46.1 µM]

What do the screens show for `O[Si](CCCN1CCCCC1)(c1ccc(F)cc1)C1CCCCC1` (configuration not stated)?
Pf growth 96h: 0.1µM*; Pf growth 48h: 0.093µM*; MARV entry inh: 2.8µM*; Lassa entry inh: 5.2µM*

How did C/C(=N/OC(=O)CC(C)C)c1cc(-c2ccc(Cl)cc2)no1 do in these assays?
Shiga inhibitor: 124*; Pf growth 96h: 218%; Pf growth 48h: 134%; CHX counter: 15; MARV entry inh: 21%[46.1 µM]; Lassa entry inh: -28%[46.1 µM]

How did O=C(CC(c1ccccc1)c1cc(Cl)ccc1O)N1CCOCC1 (configuration not stated) do in these assays?
Shiga inhibitor: -8; Pf growth 96h: -33%; Pf growth 48h: 11%; CHX counter: -4; MARV entry inh: -30%[46.1 µM]; Lassa entry inh: -12%

What do the screens show for `CC(=O)NC(C)C(=O)OCC(=O)c1ccc(-c2ccccc2)cc1` (configuration not stated)?
Shiga inhibitor: 49*; Pf growth 96h: 35%; Pf growth 48h: 24%; CHX counter: 16*; MARV entry inh: 2%[46.1 µM]; Lassa entry inh: 25%

How did CCOc1ccc(N(C(=O)c2cc3ccccc3oc2=O)C2C=CS(=O)(=O)C2)cc1 (configuration not stated) do in these assays?
Shiga inhibitor: 78*; Pf growth 96h: inconclusive; Pf growth 48h: -7%; CHX counter: 28*; MARV entry inh: -11%; Lassa entry inh: 3%

How did c1ccc2c(c1)CCCN2c1nc2ccccc2n2cnnc12 do in these assays?
Shiga inhibitor: 107*; Pf growth 96h: 24%; CHX counter: 30*

How did Cc1nc2ccc(F)cc2cc1C(=O)NCC1CCCO1 (configuration not stated) do in these assays?
Shiga inhibitor: -2; Pf growth 96h: 6.6µM*; Pf growth 48h: inconclusive; CHX counter: -2; MARV entry inh: 17%; Lassa entry inh: -1%

What do the screens show for `COc1ccc(-c2[nH]c(-c3cccc(OC)c3)nc2SCC(=O)Nc2ccc3c(c2)OCO3)cc1`?
MARV entry inh: -14%[46.1 µM]; Lassa entry inh: 7.9µM*

What do the screens show for `COc1ccc(C(=O)NCCN2CCOCC2)cc1S(=O)(=O)Nc1ccc(C)cc1`?
Pf growth 96h: -23%; Pf growth 48h: -3%

Results for O=[N+]([O-])c1ccc(O)c(C=Nc2ccc3c(c2)OCCO3)c1 ?
Shiga inhibitor: 108*; Pf growth 96h: 25%; Pf growth 48h: 248%; CHX counter: 112*; MARV entry inh: -14%; Lassa entry inh: -28%

What do the screens show for `Cc1ccc2nc(/C(C#N)=C/c3ccc(-c4cccc(Cl)c4)o3)[nH]c2c1`?
Lassa entry inh: -4%[46.1 µM]

What do the screens show for `C[C@H](NC(=O)c1ccccc1)C(=O)Nc1nc(-c2ccccn2)cs1`?
Shiga inhibitor: 19; Pf growth 96h: -10%; Pf growth 48h: inconclusive; CHX counter: 6; MARV entry inh: inconclusive; Lassa entry inh: -29%

Results for O=c1[nH]cnc2scc(-c3ccccc3)c12 ?
Shiga inhibitor: -6; Pf growth 96h: -20%; Pf growth 48h: 2.6µM*; CHX counter: -2; MARV entry inh: 1%; Lassa entry inh: -10%

Results for CC(/C=C/C1[C@H](C)C[C@H](O[C@@H]2O[C@H](CO)[C@@H](O)[C@H](O)[C@H]2O)CC1(C)C)O[C@H]1O[C@H](CO)[C@@H](O)[C@H](O)[C@H]1O (some centres not stated) ?
Pf growth 96h: 41%; Pf growth 48h: 21%

Results for Cc1ccc(S(=O)(=O)/N=C(/c2ccc(F)cc2)N2CCCC2)cc1 ?
Shiga inhibitor: -3; Pf growth 96h: 0%; Pf growth 48h: -11%; CHX counter: -8

Results for CC(C)(C)C(=O)OCc1nc(-c2ccc(F)cc2)cs1 ?
Shiga inhibitor: 92*; Pf growth 96h: -3%; Pf growth 48h: 139%; CHX counter: 42*; MARV entry inh: inconclusive; Lassa entry inh: inconclusive

How did CCCSc1nsc(NC(=O)CC)n1 do in these assays?
Shiga inhibitor: 72*; Pf growth 96h: 8.3µM*; Pf growth 48h: 176%; CHX counter: 38*; MARV entry inh: 13µM*; Lassa entry inh: inconclusive

Results for CCCNC(=O)c1ccc2nc(CCc3ccccc3)oc2c1 ?
Lassa entry inh: 5%[46.1 µM]

Results for Cc1ccc(C(=O)OCC(=O)c2ccccc2)cc1 ?
Shiga inhibitor: 48*; Pf growth 96h: inconclusive; Pf growth 48h: 276%; CHX counter: 23*; MARV entry inh: -27%; Lassa entry inh: inconclusive

What do the screens show for `Cc1ccnc(NC(=O)c2ccc3c(c2)C(=O)N(CC(C)C)C3=O)c1`?
Shiga inhibitor: -11; Pf growth 96h: 5%; Pf growth 48h: -11%; CHX counter: -2
